The record followed here is PubChem BioAssay (Tox21).

Results filed as inconclusive are left out. Entries that show only a call come without a potency. The source made the active and inactive calls. Calls follow the shape of the dose curve; as a rule, active = well fitted activation curve with a large enough effect in the signal ratio in the repeat runs, with a control signal flat (not every such curve was filed as active); inconclusive = weak or mixed curves; inactive = flat fitted curve, though single readings scatter; the % refers to the signal ratio.

This assay in a line: qHTS assay for small molecule activators of the heat shock response signaling pathway (AID 743210). The note with it: HeLa HSE-bla reporter, beta-lactamase ratio, 5 h; series mostly up to 62.6 µM. A digest of the protocol: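 Compound exposure lasted 5 h at 37 C in HeLa cells carrying a heat-shock-element-driven beta-lactamase reporter. Read-out: fluorescence intensity after 2.5 h room-temperature loading with LiveBLAzer B/G FRET substrate.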
On to `Nc1cccc2ccccc12`, for which the Potency result was “inactive”.

In the case of `c1ccc2c(c1)-c1cccc3cccc-2c13`, the Potency result is “inactive”. For the molecule `CCC1(CCC(C)C)C(=O)NC(=O)NC1=O`, the Potency entry was “inactive”. The value for `COc1ccc(C(=O)c2c(C)n(CCN3CCOCC3)c3ccccc23)cc1` was “inactive”; that for `O=C(O)c1cc(I)cc(I)c1I` was “inactive”; that for `CCC1(C2=NCCN2)Cc2ccccc2O1` (stereo unspecified) was “inactive”. The result for `O=C(O)C(Cl)(Cl)Br` reads “inactive”. Regarding `CCC1CCC(=O)O1` (stereo unspecified), the Potency entry was “inactive”. The result for `CCCCCCCCP(=O)(O)O` reads “inactive”; that for `C=CCc1ccc(OC(=O)Cc2ccccc2)c(OC)c1`, “inactive”; that for `O=C1CC[C@@]2(O)[C@H]3Cc4ccc(O)c5c4[C@@]2(CCN3CC2CC2)[C@H]1O5`, “inactive”. The result for `C[C@]12CC[C@H]3[C@@H](CCC4=CC(=O)CC[C@@H]43)[C@@H]1CC[C@@H]2OC(=O)CCc1ccccc1` reads “inactive”; that for `O=C(O)COc1cc(Cl)c(Cl)cc1Cl`, “inactive”; that for `CCCN(CCOc1c(Cl)cc(Cl)cc1Cl)C(=O)n1ccnc1`, “inactive”. On to `CN(C)C(=O)Nc1cccc(OC(=O)NC(C)(C)C)c1`, for which the Potency result was “inactive”. The result for `Nc1ccccc1C(=O)OCCc1ccccc1` reads “inactive”; that for `CC(C)CCCCCCCOC(=O)c1ccccc1C(=O)OCCCCCCCC(C)C`, “inactive”; that for `O=C(O)CCCOc1ccc(Cl)cc1Cl`, “inactive”. Take `COC1=CC(=O)O[C@@H](/C=C/c2ccc3c(c2)OCO3)C1`: the Potency result is “inactive”. The value for `CC(C)(C)OOC(C)(C)CCC(C)(C)OOC(C)(C)C` was “inactive”. The value for `C[C@@H]1C[C@@H]([C@H](O)CC2CC(=O)NC(=O)C2)C(=O)[C@@H](C)C1` was “inactive”.
